Results reported in the supplement of paper PMC11732987, “Enantioselective OTUD7B fragment discovery through chemoproteomics screening and high-throughput optimisation” (Communications Chemistry, 2025).

What was measured:
Experiment in all cases: log2 ratio of Biotin-Ahx-Ub-VS probe labelling (fragment/DMSO); higher = less target engagement (more negative = stronger competition), active = hit call of the paper (q ≤ 0.05, log2 ratio ≤ -1)
Conditions in all cases: compound concentration: 200 uM; treatment time: 3 h
USP19 = biological target: T1, USP19 (UniProt O94966)
T1 sequence (whole entry): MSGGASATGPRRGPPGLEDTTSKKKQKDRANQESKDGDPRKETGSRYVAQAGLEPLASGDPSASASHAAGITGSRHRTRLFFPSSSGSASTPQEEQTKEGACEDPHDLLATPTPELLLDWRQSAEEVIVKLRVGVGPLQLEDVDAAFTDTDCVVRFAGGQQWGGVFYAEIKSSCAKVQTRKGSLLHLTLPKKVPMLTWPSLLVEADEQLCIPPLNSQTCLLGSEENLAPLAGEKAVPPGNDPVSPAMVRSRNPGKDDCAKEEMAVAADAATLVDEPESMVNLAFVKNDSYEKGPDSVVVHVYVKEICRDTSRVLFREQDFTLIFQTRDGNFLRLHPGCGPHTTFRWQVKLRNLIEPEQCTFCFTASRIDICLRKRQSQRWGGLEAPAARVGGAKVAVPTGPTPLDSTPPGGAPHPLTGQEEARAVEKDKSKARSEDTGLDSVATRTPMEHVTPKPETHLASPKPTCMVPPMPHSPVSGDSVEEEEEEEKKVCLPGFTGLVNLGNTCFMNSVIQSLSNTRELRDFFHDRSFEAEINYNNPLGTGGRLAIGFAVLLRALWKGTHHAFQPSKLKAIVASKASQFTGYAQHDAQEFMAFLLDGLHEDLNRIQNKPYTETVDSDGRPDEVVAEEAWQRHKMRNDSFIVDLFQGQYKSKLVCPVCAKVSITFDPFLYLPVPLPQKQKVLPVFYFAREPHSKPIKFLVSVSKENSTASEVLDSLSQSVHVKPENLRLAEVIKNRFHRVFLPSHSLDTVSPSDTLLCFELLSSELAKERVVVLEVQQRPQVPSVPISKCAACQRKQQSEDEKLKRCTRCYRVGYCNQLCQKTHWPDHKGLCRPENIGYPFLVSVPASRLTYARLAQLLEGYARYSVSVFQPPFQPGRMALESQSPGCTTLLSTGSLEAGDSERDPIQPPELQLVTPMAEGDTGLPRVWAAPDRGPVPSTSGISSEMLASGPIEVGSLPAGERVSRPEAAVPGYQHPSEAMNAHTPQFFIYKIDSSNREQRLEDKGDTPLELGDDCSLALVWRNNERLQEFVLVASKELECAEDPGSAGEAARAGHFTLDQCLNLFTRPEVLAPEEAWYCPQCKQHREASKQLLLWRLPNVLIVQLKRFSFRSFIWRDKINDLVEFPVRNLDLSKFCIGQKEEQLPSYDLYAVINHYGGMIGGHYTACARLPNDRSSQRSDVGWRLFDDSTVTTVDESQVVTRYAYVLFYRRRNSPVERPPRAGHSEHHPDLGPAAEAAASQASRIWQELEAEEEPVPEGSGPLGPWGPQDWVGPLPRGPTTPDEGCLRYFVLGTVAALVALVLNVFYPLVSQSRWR
Outline: (§1)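 Triplicate samples of HEK293T lysate, 495 µg each, received fragment at 200 µM or vehicle for 3 h, followed by Biotin-Ahx-Ub-VS (0.5 µM final) for 1 h. After NeutrAvidin enrichment of labelled DUBs and LysC/trypsin digestion, peptides were run by diaPASEF LC-MS/MS. The values are average log2 fragment/vehicle ratios from global-median-normalised Spectronaut label-free quantities, tested by unpaired t-test on proteins having ≥2 unique peptides.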

USP22 = biological target: T2, USP22 (UniProt Q9UPT9)
T2 sequence (whole entry): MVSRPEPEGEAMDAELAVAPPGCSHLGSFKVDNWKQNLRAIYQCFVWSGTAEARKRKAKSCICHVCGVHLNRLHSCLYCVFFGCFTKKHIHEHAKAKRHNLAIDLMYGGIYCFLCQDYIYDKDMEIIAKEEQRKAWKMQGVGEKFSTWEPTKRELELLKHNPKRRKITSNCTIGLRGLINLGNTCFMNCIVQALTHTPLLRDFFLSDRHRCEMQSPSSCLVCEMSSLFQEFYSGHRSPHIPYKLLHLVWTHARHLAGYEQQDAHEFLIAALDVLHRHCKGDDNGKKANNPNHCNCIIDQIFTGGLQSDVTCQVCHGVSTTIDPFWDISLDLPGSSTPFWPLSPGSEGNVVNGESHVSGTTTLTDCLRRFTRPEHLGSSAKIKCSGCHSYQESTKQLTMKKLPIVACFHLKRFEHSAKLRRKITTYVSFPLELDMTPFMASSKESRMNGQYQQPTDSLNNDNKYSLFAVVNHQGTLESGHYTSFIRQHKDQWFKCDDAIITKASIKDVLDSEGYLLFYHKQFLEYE
Outline: as §1

USP24 = USP24 (UniProt Q9UPU5)
Outline: as §1

USP25 = biological target: T3, USP25 (UniProt Q9UHP3)
T3 sequence (whole entry): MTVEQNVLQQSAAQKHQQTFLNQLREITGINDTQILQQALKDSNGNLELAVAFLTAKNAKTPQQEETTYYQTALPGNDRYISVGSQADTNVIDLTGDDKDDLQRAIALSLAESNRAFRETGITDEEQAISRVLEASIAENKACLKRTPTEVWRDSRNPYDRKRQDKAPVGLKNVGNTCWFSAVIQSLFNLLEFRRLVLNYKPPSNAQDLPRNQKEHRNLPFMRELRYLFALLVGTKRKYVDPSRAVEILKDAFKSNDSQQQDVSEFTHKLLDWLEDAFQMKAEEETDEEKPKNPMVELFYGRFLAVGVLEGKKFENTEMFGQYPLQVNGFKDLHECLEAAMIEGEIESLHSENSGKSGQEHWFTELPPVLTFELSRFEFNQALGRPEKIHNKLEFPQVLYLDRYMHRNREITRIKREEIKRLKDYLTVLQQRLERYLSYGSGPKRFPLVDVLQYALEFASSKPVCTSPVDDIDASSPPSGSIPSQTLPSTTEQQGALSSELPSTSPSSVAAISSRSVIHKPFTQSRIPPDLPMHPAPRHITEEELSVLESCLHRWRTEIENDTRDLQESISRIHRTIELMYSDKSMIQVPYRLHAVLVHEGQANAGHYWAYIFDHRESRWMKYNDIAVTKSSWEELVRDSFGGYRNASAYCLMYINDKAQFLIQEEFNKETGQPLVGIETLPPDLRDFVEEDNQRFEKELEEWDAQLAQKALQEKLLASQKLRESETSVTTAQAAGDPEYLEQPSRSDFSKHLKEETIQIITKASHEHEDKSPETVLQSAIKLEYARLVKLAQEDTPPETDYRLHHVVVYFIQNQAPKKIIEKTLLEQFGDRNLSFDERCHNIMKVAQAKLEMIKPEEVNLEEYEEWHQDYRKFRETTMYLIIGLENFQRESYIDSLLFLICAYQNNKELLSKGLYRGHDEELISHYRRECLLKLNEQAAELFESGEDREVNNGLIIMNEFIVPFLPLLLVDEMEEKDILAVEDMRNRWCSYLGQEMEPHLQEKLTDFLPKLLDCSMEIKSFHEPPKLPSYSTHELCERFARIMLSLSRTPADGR
Outline: as §1

USP28 = biological target: T4, USP28 (UniProt Q96RU2)
T4 sequence (whole entry): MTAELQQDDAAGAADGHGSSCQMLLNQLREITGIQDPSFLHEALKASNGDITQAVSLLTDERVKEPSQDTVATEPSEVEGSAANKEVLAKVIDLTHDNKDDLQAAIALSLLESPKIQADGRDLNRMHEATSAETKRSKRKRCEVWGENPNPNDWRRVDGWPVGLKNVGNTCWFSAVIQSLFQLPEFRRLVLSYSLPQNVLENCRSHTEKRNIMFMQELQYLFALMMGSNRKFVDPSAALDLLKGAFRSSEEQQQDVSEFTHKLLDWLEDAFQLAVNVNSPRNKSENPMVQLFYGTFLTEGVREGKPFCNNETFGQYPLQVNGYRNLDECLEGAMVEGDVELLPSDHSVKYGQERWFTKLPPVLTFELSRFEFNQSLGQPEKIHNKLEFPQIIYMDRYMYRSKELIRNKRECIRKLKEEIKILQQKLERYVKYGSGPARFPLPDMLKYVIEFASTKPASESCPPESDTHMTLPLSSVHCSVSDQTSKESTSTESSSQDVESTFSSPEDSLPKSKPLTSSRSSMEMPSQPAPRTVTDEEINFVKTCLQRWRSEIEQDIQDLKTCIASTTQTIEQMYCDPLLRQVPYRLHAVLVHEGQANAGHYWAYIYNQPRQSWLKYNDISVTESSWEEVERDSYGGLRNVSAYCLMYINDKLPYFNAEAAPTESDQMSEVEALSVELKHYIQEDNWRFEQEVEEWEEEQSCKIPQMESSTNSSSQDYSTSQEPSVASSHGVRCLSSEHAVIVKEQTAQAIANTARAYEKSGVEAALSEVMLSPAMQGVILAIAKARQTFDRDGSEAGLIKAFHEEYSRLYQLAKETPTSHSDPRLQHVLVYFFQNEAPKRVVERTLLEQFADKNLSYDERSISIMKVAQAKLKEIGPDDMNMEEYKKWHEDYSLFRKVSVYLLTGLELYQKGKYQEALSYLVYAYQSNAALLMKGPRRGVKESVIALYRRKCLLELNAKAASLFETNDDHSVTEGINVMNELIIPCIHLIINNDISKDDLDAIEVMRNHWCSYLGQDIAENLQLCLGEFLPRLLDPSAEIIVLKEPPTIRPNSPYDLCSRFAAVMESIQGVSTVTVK
Outline: as §1

Measured: log2 ratio of Biotin-Ahx-Ub-VS probe labelling

Sequence of USP24 (Q9UPU5 whole entry): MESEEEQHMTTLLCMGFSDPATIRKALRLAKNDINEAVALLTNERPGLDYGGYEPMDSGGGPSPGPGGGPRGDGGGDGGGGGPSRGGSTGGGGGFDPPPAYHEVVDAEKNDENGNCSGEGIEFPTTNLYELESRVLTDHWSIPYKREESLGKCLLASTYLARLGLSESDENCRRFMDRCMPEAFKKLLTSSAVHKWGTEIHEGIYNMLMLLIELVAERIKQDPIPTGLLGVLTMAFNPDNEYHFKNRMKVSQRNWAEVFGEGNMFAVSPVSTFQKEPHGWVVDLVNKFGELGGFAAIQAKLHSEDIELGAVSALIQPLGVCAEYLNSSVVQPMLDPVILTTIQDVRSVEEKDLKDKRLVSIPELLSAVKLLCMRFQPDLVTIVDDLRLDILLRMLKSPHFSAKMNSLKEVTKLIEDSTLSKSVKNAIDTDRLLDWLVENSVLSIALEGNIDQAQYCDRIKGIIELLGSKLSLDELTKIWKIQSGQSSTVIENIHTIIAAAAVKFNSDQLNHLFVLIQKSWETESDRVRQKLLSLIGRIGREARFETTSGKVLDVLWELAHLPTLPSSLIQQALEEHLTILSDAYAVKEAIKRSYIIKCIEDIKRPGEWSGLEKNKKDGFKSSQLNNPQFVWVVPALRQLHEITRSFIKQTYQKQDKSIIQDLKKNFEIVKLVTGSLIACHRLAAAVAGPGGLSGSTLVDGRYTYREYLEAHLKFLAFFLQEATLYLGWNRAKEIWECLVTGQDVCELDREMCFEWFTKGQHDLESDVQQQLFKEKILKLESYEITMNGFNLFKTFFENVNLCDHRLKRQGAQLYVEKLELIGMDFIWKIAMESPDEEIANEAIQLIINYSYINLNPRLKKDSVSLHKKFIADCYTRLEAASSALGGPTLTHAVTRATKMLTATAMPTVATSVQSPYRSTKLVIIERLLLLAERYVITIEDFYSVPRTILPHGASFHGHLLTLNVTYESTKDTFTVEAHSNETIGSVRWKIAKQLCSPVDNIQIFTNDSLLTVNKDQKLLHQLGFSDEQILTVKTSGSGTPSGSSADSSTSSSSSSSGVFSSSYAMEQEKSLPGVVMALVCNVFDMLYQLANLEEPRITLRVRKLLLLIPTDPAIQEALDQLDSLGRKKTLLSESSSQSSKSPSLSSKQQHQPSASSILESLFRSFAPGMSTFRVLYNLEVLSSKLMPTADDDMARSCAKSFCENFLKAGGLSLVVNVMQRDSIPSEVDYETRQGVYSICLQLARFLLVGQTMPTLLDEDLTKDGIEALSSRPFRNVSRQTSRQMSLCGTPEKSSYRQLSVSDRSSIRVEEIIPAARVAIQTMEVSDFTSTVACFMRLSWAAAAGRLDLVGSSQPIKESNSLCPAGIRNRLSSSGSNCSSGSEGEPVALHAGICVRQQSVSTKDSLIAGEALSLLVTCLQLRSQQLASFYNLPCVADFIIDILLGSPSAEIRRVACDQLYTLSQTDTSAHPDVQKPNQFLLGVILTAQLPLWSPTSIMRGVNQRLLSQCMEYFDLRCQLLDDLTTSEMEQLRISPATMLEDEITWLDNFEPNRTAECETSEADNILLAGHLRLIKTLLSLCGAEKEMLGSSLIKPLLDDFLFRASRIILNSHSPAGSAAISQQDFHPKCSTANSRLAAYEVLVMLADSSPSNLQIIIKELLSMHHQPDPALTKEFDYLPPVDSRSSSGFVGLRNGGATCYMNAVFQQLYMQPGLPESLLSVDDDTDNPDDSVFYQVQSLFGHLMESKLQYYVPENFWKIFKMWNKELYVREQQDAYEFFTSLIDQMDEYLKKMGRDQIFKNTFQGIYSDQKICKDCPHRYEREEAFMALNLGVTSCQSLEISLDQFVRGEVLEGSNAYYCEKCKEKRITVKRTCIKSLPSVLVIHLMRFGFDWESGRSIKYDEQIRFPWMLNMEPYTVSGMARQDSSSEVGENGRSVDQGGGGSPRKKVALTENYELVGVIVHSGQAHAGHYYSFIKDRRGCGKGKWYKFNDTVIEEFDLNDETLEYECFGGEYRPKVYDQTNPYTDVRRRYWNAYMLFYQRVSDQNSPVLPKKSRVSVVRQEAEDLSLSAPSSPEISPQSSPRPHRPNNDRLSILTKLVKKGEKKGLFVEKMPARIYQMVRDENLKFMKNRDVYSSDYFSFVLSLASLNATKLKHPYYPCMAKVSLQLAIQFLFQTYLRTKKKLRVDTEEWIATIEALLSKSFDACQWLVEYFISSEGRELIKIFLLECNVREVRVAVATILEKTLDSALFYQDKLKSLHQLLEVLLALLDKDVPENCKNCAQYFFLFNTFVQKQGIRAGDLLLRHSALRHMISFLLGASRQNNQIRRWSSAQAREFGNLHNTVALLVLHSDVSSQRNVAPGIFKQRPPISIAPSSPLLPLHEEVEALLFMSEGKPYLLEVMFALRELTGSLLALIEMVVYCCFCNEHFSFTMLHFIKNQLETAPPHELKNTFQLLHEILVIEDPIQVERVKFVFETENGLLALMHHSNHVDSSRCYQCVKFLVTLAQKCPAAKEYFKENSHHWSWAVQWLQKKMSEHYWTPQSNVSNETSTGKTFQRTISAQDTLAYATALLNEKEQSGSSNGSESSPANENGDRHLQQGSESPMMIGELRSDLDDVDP

NC(=O)C1CCCCN1C(=O)CCl (stereo not given)
inactive: USP19 -0.231 | USP22 0.159 | USP24 -0.241 | USP25 -0.267 | USP28 -0.652
